Source: PubChem BioAssay
In the library only some 2.3% were active in any assay of this set; here they are far more common.
M1 PAM = potentiates human M1 receptor response to acetylcholine; P11229; CHO-K1 hM1, Fluo-8 calcium fluorescence, ACh EC20; 0% = ACh EC20, 100% = maximal ACh; activation, % at 3 µM; 360,000 compounds, 0.088% hits; in the data active means activation above about 19%, passing the limit was not always enough
Target sequence (P11229 whole entry, looked up): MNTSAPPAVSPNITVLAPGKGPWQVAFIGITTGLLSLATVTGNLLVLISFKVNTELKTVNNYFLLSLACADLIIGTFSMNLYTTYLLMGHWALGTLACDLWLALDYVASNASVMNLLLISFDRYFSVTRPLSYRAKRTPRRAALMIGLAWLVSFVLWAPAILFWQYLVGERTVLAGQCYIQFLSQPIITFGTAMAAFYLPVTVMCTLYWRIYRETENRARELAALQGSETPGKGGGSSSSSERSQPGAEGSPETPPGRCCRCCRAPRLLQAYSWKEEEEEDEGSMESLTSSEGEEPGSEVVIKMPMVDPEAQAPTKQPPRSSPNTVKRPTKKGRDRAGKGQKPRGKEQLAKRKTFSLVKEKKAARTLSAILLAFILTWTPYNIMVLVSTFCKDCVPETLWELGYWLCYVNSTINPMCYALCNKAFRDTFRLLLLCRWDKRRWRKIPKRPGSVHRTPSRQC
CHRM1 agonist = human M1 muscarinic receptor agonism. P11229. CHO-K1 hM1, Fluo-8 calcium fluorescence, agonist mode; 0% DMSO, 100% acetylcholine EC100. activation, % at 3 µM. 360,000 compounds, 0.33% hits;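 active means activation above the run's mean compound activation plus 3 SD, cut at about 16% in these data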;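 further: peak over basal fluorescence ratio within a 140 s kinetic read after compound addition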
CHO-K1 Ca antag = counter-screen for M1 antagonists: effect in parental CHO-K1 cells; AID 602250; ATP-induced calcium, Fluo-8 fluorescence; 360,000 compounds, 0.6% hits; inhibition, % at 3 µM;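 active means inhibition above a per-plate cutoff, the plate's mean sample inhibition plus 3 SD, cut at about 24% in these data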;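 further: 0% = DMSO plus EC80 ATP and 100% = DMSO alone without ATP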
M1 PAM parental = nonselective activator or artifact in parental CHO-K1 calcium assay; ATP EC20, Fluo-8 calcium fluorescence; 0% at ATP EC20, 100% at ATP max; 360,000 compounds, 0.02% hits; activation, % at 3 µM;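 active means activation above the run cutoff, the mean activation of all test compounds plus 3 SD, cut at about 40% in these data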;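 further: peak over basal fluorescence ratio in a 140 s read after ATP addition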
CHO-K1 Ca ag = counter-screen for M1 agonists: effect in parental CHO-K1 cells. Fluo-8 calcium fluorescence; scaled to maximal ATP response, vehicle zero. activation, % at 3 µM. 360,000 compounds, 0.48% hits. AID 602248; in the data active means activation above about 15%;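 further: untransfected CHO-K1 host cells lacking M1 receptor as counterscreen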
CHRM1 antagonist = blocks human M1 muscarinic receptor. P11229. CHO-K1 hM1, Fluo-8 calcium fluorescence, ACh EC80 antagonist. inhibition, % at 3 µM. 360,000 compounds, 1.3% hits. AID 588852;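 active means percent inhibition above its own plate's cutoff, namely the mean of that plate's compound wells plus 3 SD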;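 further: peak over basal fluorescence ratio during 140 s after agonist addition; 0% = ACh EC80 plus DMSO and 100% = DMSO alone without agonist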
Active calls of the source: *.

`COc1ccc(C(=S)N2CCN(c3ccccc3C)CC2)cc1` gave M1 PAM -2, CHRM1 agonist -6, CHO-K1 Ca antag 8, M1 PAM parental -6, CHO-K1 Ca ag 0 and CHRM1 antagonist -4.
Cc1cc(C)c2c(CN3CCN(Cc4ccc5c(c4)OCO5)CC3)cc(=O)oc2c1C was read as M1 PAM -8, CHRM1 agonist -4, CHO-K1 Ca antag -6, M1 PAM parental 16, CHO-K1 Ca ag 0 and CHRM1 antagonist -12.
Screening COc1ccc(C(=O)Nc2nc3ccccc3s2)c(OC)c1 returned M1 PAM -2, CHRM1 agonist -6, CHO-K1 Ca antag 1, M1 PAM parental -5, CHO-K1 Ca ag 1 and CHRM1 antagonist -7.
O=C(CCNC(=O)c1ccc(Cl)cc1)Nc1ncccc1O was read as M1 PAM 14, CHRM1 agonist 1, CHO-K1 Ca antag -1, M1 PAM parental -7, CHO-K1 Ca ag 0 and CHRM1 antagonist -21.
Screening CCc1ccc(OCC(=O)NNC(=O)CNC(=O)c2ccc(Br)o2)cc1 returned M1 PAM 6, CHRM1 agonist -2, CHO-K1 Ca antag -10, M1 PAM parental -1, CHO-K1 Ca ag -1 and CHRM1 antagonist -8.
Screening COc1ccc2cc1Oc1ccc(cc1)CC1c3c(cc(OC)c4c3Oc3cc5c(cc3O4)CCNC5C2)CCN1C (stereo unspecified) returned M1 PAM -35, CHRM1 agonist -12, CHO-K1 Ca antag -1, M1 PAM parental -6, CHO-K1 Ca ag 3 and CHRM1 antagonist 91*.
Screening CC(CN1CCCCC1)OC(=O)c1ccc2c(c1)OCO2 (stereo unspecified) returned M1 PAM -7, CHRM1 agonist -5, CHO-K1 Ca antag -16, M1 PAM parental 18, CHO-K1 Ca ag 1 and CHRM1 antagonist 17.
Screening CCc1ccc(CN2CCC(Oc3ccc(C(=O)N4CCCC4)cc3)CC2)cc1 returned M1 PAM -24, CHRM1 agonist -6, CHO-K1 Ca antag 5, M1 PAM parental -20, CHO-K1 Ca ag 1 and CHRM1 antagonist 82*.
For CCOC(=O)N1CCC(NC(=O)c2cc(C(=O)NCc3ccc(F)cc3)ccc2CO)CC1 the results were M1 PAM 3, CHRM1 agonist -2, CHO-K1 Ca antag 6, M1 PAM parental -1, CHO-K1 Ca ag -1 and CHRM1 antagonist 0.
`CC(C)S(=O)(=O)c1csc(C(=O)Nc2ccc(F)cc2)c1N` gave M1 PAM 9, CHRM1 agonist 7, CHO-K1 Ca antag 4, M1 PAM parental 14, CHO-K1 Ca ag 21* and CHRM1 antagonist -5.
For Cc1ccc(S(=O)(=O)N2CCC(C(=O)N/N=C/c3ccncc3)CC2)cc1 the results were M1 PAM 2, CHRM1 agonist -4, CHO-K1 Ca antag 24*, M1 PAM parental -8, CHO-K1 Ca ag -1 and CHRM1 antagonist -2.
Screening CC/C(=N\NC(=O)CSCc1ccccc1Cl)c1ccc2c(c1)OCCO2 returned M1 PAM 3, CHRM1 agonist -7, CHO-K1 Ca antag -5, M1 PAM parental 15, CHO-K1 Ca ag 3 and CHRM1 antagonist -4.
Screening COc1ccc(-c2c[n+](CC(=O)N3c4ccccc4Sc4ccccc43)c3n2CCC3)cc1 returned M1 PAM -27, CHRM1 agonist -8, CHO-K1 Ca antag -12, M1 PAM parental 13, CHO-K1 Ca ag 0 and CHRM1 antagonist 86*.
`COc1ccc(O)c(/C=N/n2c(-c3ccco3)csc2=Nc2cccnc2)c1` gave M1 PAM -13, CHRM1 agonist -4, CHO-K1 Ca antag 28*, M1 PAM parental -15, CHO-K1 Ca ag 0 and CHRM1 antagonist 14.
`COc1ccc(C(=O)N/C(=C\c2ccco2)C(=O)OCc2ccco2)cc1` gave M1 PAM 14, CHRM1 agonist -1, CHO-K1 Ca antag -9, M1 PAM parental 11, CHO-K1 Ca ag 0 and CHRM1 antagonist -11.
`CN(CC(=O)Nc1ccc(Cl)cc1)C(=O)COc1ncnc2ccccc12` gave M1 PAM -4, CHRM1 agonist -5, CHO-K1 Ca antag -5, M1 PAM parental -21, CHO-K1 Ca ag 0 and CHRM1 antagonist 3.
Screening COc1ccc(NC(=O)c2cc(C3CCCCN3S(=O)(=O)c3ccc(C#N)cc3)on2)c(C)c1 (stereo unspecified) returned M1 PAM -6, CHRM1 agonist -4, CHO-K1 Ca antag -11, M1 PAM parental 14, CHO-K1 Ca ag 4 and CHRM1 antagonist 0.
CC(=O)c1ccc(OCc2nnn(CC(=O)NS(=O)(=O)c3ccc(C)cc3)c2-c2ccccc2)cc1 was read as M1 PAM 11, CHRM1 agonist -3, CHO-K1 Ca antag -1, M1 PAM parental 13, CHO-K1 Ca ag 1 and CHRM1 antagonist -11.
For COc1ccc(CC(=O)NC(=S)Nc2ccc(S(N)(=O)=O)cc2)cc1 the results were M1 PAM -1, CHRM1 agonist 30*, CHO-K1 Ca antag -4, M1 PAM parental 7, CHO-K1 Ca ag 14 and CHRM1 antagonist 0.
N#C/C(=C\c1c[nH]c2ccccc12)C(N)=O was read as M1 PAM 5, CHRM1 agonist 2, CHO-K1 Ca antag -2, M1 PAM parental -10, CHO-K1 Ca ag 1 and CHRM1 antagonist -4.
Screening COC(=O)c1cc(Cl)ccc1NCC(N)c1ccccc1 (stereo unspecified) returned M1 PAM 1, CHRM1 agonist 4, CHO-K1 Ca antag 0, M1 PAM parental 12, CHO-K1 Ca ag 7 and CHRM1 antagonist 4.
Screening c1ccc(Nc2cccc3ccccc23)cc1 returned M1 PAM -1, CHRM1 agonist -4, CHO-K1 Ca antag -9, M1 PAM parental 25, CHO-K1 Ca ag 0 and CHRM1 antagonist 0.
For C[C@H](CO)N1C[C@H](C)[C@@H](CN(C)C(=O)Nc2ccccc2)Oc2ncc(-c3ccc(C#N)cc3)cc2C1=O the results were M1 PAM 0, CHRM1 agonist -7, CHO-K1 Ca antag -1, M1 PAM parental 10, CHO-K1 Ca ag 1 and CHRM1 antagonist -6.
Screening CC[N+](CC)(CC)CCOc1ccc(/C=C/c2ccccc2)cc1 returned M1 PAM -27, CHRM1 agonist -7, CHO-K1 Ca antag 3, M1 PAM parental -2, CHO-K1 Ca ag 0 and CHRM1 antagonist 95*.
`CCC(C)[C@H](NC(=O)c1cc2cc(Cl)ccc2n1C)C(=O)N1CCC[C@H]1C(=O)O` (stereo partly specified) gave M1 PAM 8, CHRM1 agonist -4, CHO-K1 Ca antag 8, M1 PAM parental 0, CHO-K1 Ca ag 0 and CHRM1 antagonist -12.
Screening CCNc1nc(SCCOc2ccc(Cl)cc2Cl)nc(N(C)C)n1 returned M1 PAM 2, CHRM1 agonist -3, CHO-K1 Ca antag -17, M1 PAM parental 22, CHO-K1 Ca ag 1 and CHRM1 antagonist 1.
